Screening results as filed in PubChem.
PTHR1 ag: agonists of human PTHR1 parathyroid hormone receptor. Q03431. HEK293 GP2 PTHR1 cells, GloSensor cAMP luminescence, 1 h. Potency, µM (series often up to 115 µM), actives largely listed as activators. actives 0.075% (n = 410,000). AID 743266; also: nearly all actives have a fitted effect of over 55% in size
Target sequence (Q03431 whole entry, looked up): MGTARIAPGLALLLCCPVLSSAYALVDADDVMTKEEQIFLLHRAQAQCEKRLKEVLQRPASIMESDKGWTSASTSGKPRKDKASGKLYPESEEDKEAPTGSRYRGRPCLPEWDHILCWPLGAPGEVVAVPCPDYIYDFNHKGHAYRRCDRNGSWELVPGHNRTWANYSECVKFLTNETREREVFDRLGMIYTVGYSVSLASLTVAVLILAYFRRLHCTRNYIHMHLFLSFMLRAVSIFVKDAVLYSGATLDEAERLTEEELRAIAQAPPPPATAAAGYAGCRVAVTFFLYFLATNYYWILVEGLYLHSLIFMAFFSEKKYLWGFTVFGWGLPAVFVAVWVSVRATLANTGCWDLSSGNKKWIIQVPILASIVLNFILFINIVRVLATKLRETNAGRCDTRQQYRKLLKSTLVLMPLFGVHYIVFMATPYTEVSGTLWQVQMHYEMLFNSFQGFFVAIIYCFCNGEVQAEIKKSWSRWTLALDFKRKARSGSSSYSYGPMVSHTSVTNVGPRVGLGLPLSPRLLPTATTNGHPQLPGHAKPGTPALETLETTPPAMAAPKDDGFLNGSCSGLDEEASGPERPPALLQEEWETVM
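HEK-293-derived GP2 cells expressing PTHR1 and a GloSensor cAMP reporter, 3,000/well, plated overnight, given luciferin plus IBMX (each 0.5 mM as added) for 1 h at 37 °C, then compound for 1 h at 37 °C. Luminescence was read after 15 min at room temperature.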
GLP-1R agonist: activates the human GLP-1 receptor; P43220; HEK293 GLP-1R CRE-luciferase, luminescence, 4-6 h; cells express a hypersensitive GLP-1R form; Potency, µM (titrated, usually from 45.6 µM), actives largely listed as activators; actives 0.007% (n = 380,000)
HEK293 tox: cytotoxic in the GLP-1 receptor inverse agonist counter-screen; actives 0.13% (n = 410,000); Potency, µM (highest dose often 38.3 µM), hits mostly inhibitors; HEK293 cAMP-luciferase reporter cells, luminescence, 24 h;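 also: loss of luciferase light is scored as toxicity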
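Quantitative HTS format, 1536 wells, 200 cells/uL seeded. Compounds: 23 nL, 24 h, 37 °C. Detection: luciferase reagent, luminescence at 12 min RT; decreased signal taken as cytotoxic.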
GLP-1R inv ag: GLP-1 receptor (human) inverse agonism; P43220; Potency, µM (titrated, usually from 38.3 µM), usual class: inhibitors; actives 1.6% (n = 410,000); HEK293 GLP-1R CRE-luciferase, luminescence, 24 h; GLP-1R form is constitutively active; also: nearly all actives have a fitted effect of over 55% in size
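Constitutively active GLP-1R drives a cAMP-responsive luciferase in stably transfected HEK293 cells; test compounds are added after overnight (12 h) attachment and left 24 hr, and signal loss in luminescence marks inhibition.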
TSHR antag: antagonists of human thyroid stimulating hormone receptor; TSHR-expressing cells, TSH-stimulated cAMP HTRF, 2 h; hits give low values; P16473; activity change, negative = inhibition, % at 11.5 µM; actives 0.2% (n = 330,000);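 active = activity change below a set negative limit, meaning inhibition stronger than a set level, cut at about -70% in these data; inconclusive = activity change between two set negative limits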
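Freshly harvested TSHR cells receive pin-tooled compound, then EC80 TSH at 4nM final. After 2 hours at 37 deg C, antibody in lysis buffer and cAMP-d2 are added; 30 minutes at ambient temperature precede the HTRF read.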
Hits are given with their value; n = inactive; u = inconclusive; x = no result shown. The list is not random: actives were taken first. Their share in the collection is about 1.8%. Unless noted, calls follow the shape of the dose curve; as a rule, active = well fitted curve in the direction sought with a large enough effect; inconclusive = small, poorly fitted or top-dose-only effect, or another doubt; inactive = no such curve, though single readings can be large; an effect the other way counts as inactive or inconclusive.

SMILES | PTHR1 ag | GLP-1R agonist | HEK293 tox | GLP-1R inv ag | TSHR antag
CC(=O)c1ccc(-c2cccc([C@H]3[C@@H]4C=CC[C@@H](C)[C@@H]4C(=O)N3Cc3ccccc3)c2)cc1 | n | n | n | 10µM | n
Fc1ccc(C2CC(c3ccco3)=NN2c2ccccc2)cc1 (centres undefined) | n | n | n | 6.3µM | n
CCOC(=O)c1sc(=S)n(Cc2ccccc2)c1C | n | n | n | 8.9µM | n
NNC(=O)CNC(c1ccccc1)c1cc(Br)ccc1NC(=O)c1cccc(Cl)c1 (centres undefined) | n | n | n | u | n
Cc1ccccc1C(=O)NC1CCN(Cc2ccccc2)CC1 | n | n | n | n | n
C=CCc1cc(Cl)ccc1OCCNCCCOC | n | n | u | 4.5µM | n
COc1ccc(S(=O)(=O)N2CCCCC2)cc1NCC(=O)Nc1ccc(C)cc1 | n | n | n | 8.91µM | n
CN(C)S(=O)(=O)N1CCN(c2ccnc3cc(Cl)ccc23)CC1 | n | n | n | n | -120
O=C(CNC1CCCCC1)Nc1cccc([N+](=O)[O-])c1 | n | n | n | n | x
CC(=O)OCCCNc1cc(Sc2nc3ccccc3s2)c2nonc2c1[N+](=O)[O-] | n | n | n | n | n
O=C1c2ccccc2-c2onc3ccc(NCc4ccco4)c1c23 | n | n | 11µM | u | n
CCCn1c(CCNc2nc(-c3ccc(Cl)c([N+](=O)[O-])c3)cs2)nc2cc(Cl)c(Cl)cc21 | n | n | n | n | n
Cc1ccc(CNC(=O)c2ccc(CSCc3c(F)cccc3Cl)o2)cc1 | n | x | n | u | x
CCOCCCNC(=O)c1ccc(-n2c(-c3ccccc3)cc3c2CCCCC3)cc1 | n | x | n | n | x
Cc1occc1-c1nnc(SCC(=O)Nc2ccccc2)n1CCc1ccccc1 | n | n | n | 11µM | n
CC1CCc2nc(NC(=O)c3ccc(S(=O)(=O)N4CCCc5ccccc54)cc3)sc2C1 (centres undefined) | n | n | n | n | n
CCOC(=O)c1sc(NC(=O)Cn2nnc3sc4c(c3c2=O)CCCC4)nc1C | n | n | n | n | n
Cc1cccc(CC(C)NC(=O)c2cc(COc3ccc(C)c(C)c3)on2)n1 (centres undefined) | n | n | n | 10µM | n
CCOC(=O)c1c(NC(=O)c2cc(-c3cccc(Cl)c3)on2)sc(C(C)=O)c1C | n | x | n | n | x
CCNc1ccc2noc3c2c1C(=O)c1ccccc1-3 | n | n | u | n | n
Cn1c(CN2CCCC2)nc2cc(NS(=O)(=O)c3ccc(Cl)cc3)ccc21 | n | n | n | 3.98µM | n
CCC(C)c1ccc(O)c(NC(=S)NC(=O)c2cccs2)c1 (centres undefined) | n | n | n | 8.91µM | x
O=C1C(Cc2ccccc2)C(c2ccccc2)N1c1ccccc1 (centres undefined) | n | n | n | u | n
COCCNC(=O)CN1C(=O)c2cccc3cccc1c23 | n | n | n | n | -127
COc1ccc(C2c3[nH]c4ccccc4c3C[C@H]3C(=O)N(C4CCN(Cc5ccccc5)CC4)CC(=O)N23)c(OC)c1 (some centres undefined) | n | n | n | u | n
SMILES | PTHR1 ag | GLP-1R agonist | HEK293 tox | GLP-1R inv ag | TSHR antag
CCC(Sc1nncn2c1cc1occc12)C(=O)Nc1ccc(C)c(Cl)c1 (centres undefined) | n | x | n | u | x
O=C(CSc1nnc(CNC(=O)c2c(F)cccc2Cl)o1)Nc1ccccc1F | n | x | n | n | x
Cc1ccc(/C=C/C(=O)Nc2ccc([N+](=O)[O-])cc2)o1 | n | n | n | n | n
Cc1nnc(SCC(=O)NC2CCCCC2)n1-c1ccccc1 | n | n | n | n | x
C=CCc1cc(Cl)ccc1OCCOCCNCCOC | n | n | u | u | n
O=C(NCCCCc1ccccc1)c1cccc(NC(=O)C2CCCCC2)c1 | n | n | n | 11µM | x
COc1cc(S(=O)(=O)N2CCCCCC2)c(OC)cc1Br | n | n | n | 4.47µM | n
